The values that follow come from article PMC10668032, “Altered binding affinity of SIX1-Q177R correlates with enhanced WNT5A and WNT pathway effector expression in Wilms tumor”.

The full ranking holds about 33,000 sequences; the median of “e-score” is about -0.05, and the highest 2% start at about 0.38. The full list was thinned out, with the highest values kept by preference.

The assay has as its target T1, SIX1-Q177R homeodomain (human, UniProt Q15475 108-198, Q177R).
T1 sequence: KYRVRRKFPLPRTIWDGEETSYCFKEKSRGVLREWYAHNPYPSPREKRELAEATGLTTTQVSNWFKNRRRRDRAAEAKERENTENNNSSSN
Kind of assay: universal protein binding microarray; Universal all-10-mer PBM (8x60K, AMADID 030236), 300 nM GST-tagged protein, Alexa Fluor 488 anti-GST; buffer, salt, pH and temperature not stated (as in Berger); high values mean tight binding. Conditions: protein: ivt; tags: N-terminal GST; dsDNA, one strand shown. The essentials:
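Homeodomains carrying a GST tag were produced by in vitro transcription/translation, then quantified by anti-GST western blot against a recombinant GST standard curve. Duplicate applications at 300 nM final concentration were made to universal 'all 10-mer' protein binding microarrays in 8×60K format. The Universal PBM Analysis Suite was used to express binding as 8-mer E-scores.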
For ACACTCAG, the binding signal is 0.387 ± 0.00387 E-score. Next, ACACACCG: 0.428 ± 0.0122 E-score; TAGTGTAA: 0.408 ± 0.0318 E-score; GGGTGCAC: 0.28 ± 0.022 E-score.

As to CTTGATAC, the binding signal was determined as 0.195 ± 0.0457 E-score. The value for GTATGACA was 0.257 ± 0.00319 E-score. In the case of CCCAAACG, the binding signal stood at 0.169 ± 0.00462 E-score. Next, GCTGTGTA: 0.223 ± 0.0192 E-score; ACCCCAGG: 0.249 ± 0.0168 E-score. Next, CACTACAG: 0.196 ± 0.0315 E-score. Take CTGGTGCA: the binding signal was 0.234 ± 0.0234 E-score.

With ACACCCAC, the binding signal stood at 0.4683 ± 0.00307 E-score. Next, ACCGCACC: 0.247 ± 0.013 E-score; CGACACTC: 0.437 ± 0.00883 E-score; AATGATAC: 0.212 ± 0.0688 E-score. Next, ACACCGCT: 0.4659 ± 0.00251 E-score. Next, CGACACTA: 0.41 ± 0.00325 E-score.

With GGGGTGGA, the binding signal turned out to be 0.159 ± 0.0262 E-score. Next, AATAGTGT: 0.355 ± 0.0289 E-score. Next, AACACGTT: 0.272 ± 0.0421 E-score; ACACGTTA: 0.297 ± 0.0383 E-score. Next, AGGGTCGG: 0.172 ± 0.00622 E-score; CCCCCAGG: 0.213 ± 0.0301 E-score.

Turning to ACCATACA, the binding signal was found to be 0.3199 ± 0.00166 E-score. The value for AAGAGGTG was 0.368 ± 0.00802 E-score; that for ATACGCGA was 0.151 ± 0.036 E-score; that for CCCCCCGA was 0.314 ± 0.0156 E-score. Next, ACCCGCGG: 0.171 ± 0.0326 E-score. With CAGTACAC, the binding signal came out at 0.433 ± 0.00665 E-score. The value for AGCACGCA was 0.24 ± 0.0253 E-score; that for ACACTATA was 0.322 ± 0.0287 E-score; that for CGTGTAGC was 0.416 ± 0.0198 E-score. Next, GGGGTAGA: 0.194 ± 0.0142 E-score; CCCACCCA: 0.204 ± 0.0309 E-score; CCCGCACC: 0.197 ± 0.0395 E-score. Next, TATTCTAA: 0.213 ± 0.0183 E-score.

In the case of CAGGAACA, the binding signal worked out at 0.259 ± 0.00612 E-score.

Turning to AATTTACA, the binding signal was determined as 0.182 ± 0.0161 E-score. Consider CGTTGGTA, for which the binding signal was 0.151 ± 0.00584 E-score. The value for CTAGTACA was 0.245 ± 0.0089 E-score. On to ACACGATC, for which the binding signal stood at 0.385 ± 0.00771 E-score. The value for GGCGAACA was 0.198 ± 0.0404 E-score; that for CTAGTATC was 0.161 ± 0.0474 E-score; that for ACACTAAG was 0.337 ± 0.0137 E-score. Next, CCCTGAGG: 0.177 ± 0.00892 E-score.

For ATACCTAC, the binding signal worked out at 0.224 ± 0.0121 E-score. As to ACCATGGT, the binding signal is 0.2 ± 0.05 E-score. The value for AGTACACT was 0.406 ± 0.0266 E-score; that for CAGACACG was 0.353 ± 0.0179 E-score; that for CCCGATTA was 0.166 ± 0.0206 E-score. The value for GCCGACAC was 0.422 ± 0.0235 E-score; that for GCAACACC was 0.4669 ± 0.000587 E-score. Next, CCATACCC: 0.218 ± 0.00536 E-score; ATTAGGTG: 0.296 ± 0.00518 E-score; AAAACACG: 0.321 ± 0.0302 E-score.

Consider ACCTGGGA, for which the binding signal worked out at 0.186 ± 0.00272 E-score. With ACCAGAAT, the binding signal came to 0.161 ± 0.0505 E-score. Next, ACCAGACA: 0.234 ± 0.0203 E-score; CACCACTA: 0.3486 ± 0.00204 E-score; ACACTTAT: 0.349 ± 0.02 E-score. The value for GATTGAAC was 0.162 ± 0.0507 E-score. Next, AACACCCA: 0.4561 ± 0.00225 E-score; GTGGTGCA: 0.189 ± 0.00669 E-score; GAAGTGTC: 0.387 ± 0.0118 E-score. On to AGATAGAC, for which the binding signal worked out at 0.154 ± 0.0062 E-score. The value for ACTGTGTC was 0.155 ± 0.074 E-score; that for ACACCCGC was 0.4623 ± 0.00219 E-score; that for GTACACGA was 0.4189 ± 0.00327 E-score. Next, AATCACAC: 0.348 ± 0.00368 E-score.

In the case of CCCATGGA, the binding signal was found to be 0.189 ± 0.033 E-score. GTACTCGA: the binding signal is 0.19 ± 0.0242 E-score.

In the case of ACCCTGTA, the binding signal amounted to 0.153 ± 0.0186 E-score.

Turning to ACGGATAC, the binding signal came out at 0.28 ± 0.00317 E-score. Next, CACTTGAC: 0.258 ± 0.0158 E-score; ACCCCGGC: 0.262 ± 0.0281 E-score.

For ATTGTGTA, the binding signal is 0.151 ± 0.0397 E-score. Next, CCCCCCGG: 0.254 ± 0.0183 E-score. The value for ATGACCCG was 0.2 ± 0.00637 E-score; that for TGGAAACA was 0.223 ± 0.0152 E-score. For the sequence TCGGGTCA, the binding signal was determined as 0.197 ± 0.0386 E-score. Regarding CTGAGCAC, the binding signal stood at 0.254 ± 0.0174 E-score. The value for ACGTGTGC was 0.16 ± 0.0249 E-score.

As for TGCGTACA, the binding signal came out at 0.18 ± 0.00951 E-score. The value for ACACGCGC was 0.363 ± 0.0139 E-score. As for CCCCACCG, the binding signal turned out to be 0.228 ± 0.054 E-score. The value for CCCGACGC was 0.151 ± 0.00346 E-score.
